Experimental data taken from PMC4552634, “A New Set of Chemical Starting Points with Plasmodium falciparum Transmission-Blocking Potential for Antimalarial Drug Discovery” (PLoS ONE, 2015).
The whole screen tested about 13,000 compounds, of which about 3,200 (25%) showed an effect of 50% or more. The list shows a part of the results.

What follows are compounds tested on P. falciparum stage V gametocytes. Details: 48 h, 5 µM; inhibitor.
Set-up: BacTiter-Glo ATP luminescence viability of purified stage V gametocytes in 384-well plates, per cent inhibition versus DMSO
In the case of `CCCC1N=C(N)N=C(N)N1c1cccc([N+](=O)[O-])c1` (stereo not shown) [TCMDC-131299], the “% Inhibition” value is reported as -55.59%. For `S=C(NN=Cc1ccccn1)Nc1ccc2c(c1)OCCO2` [TCMDC-132009], the “% Inhibition” value was 95.93%. For `CC(=O)Nc1ccc(OCCN(Cc2ccccc2C(F)(F)F)c2ccc(C#N)c(C(F)(F)F)c2)cc1` [TCMDC-132802], the “% Inhibition” value was 0.1764%. In the case of `Cc1cc(NCCC(=O)Nc2ccccc2)nc(NCCc2cccs2)n1` [TCMDC-134872], the “% Inhibition” value is reported as 26.35%. `Cc1cccc(C(=O)Nc2ccnc(N(C)C3CCN(Cc4cccc(O)c4)CC3)c2)c1` [TCMDC-134964] was tested, and the “% Inhibition” value was -19.45%. In the case of `O=c1c2ccccc2nc(/C=C/c2ccc([N+](=O)[O-])cc2)n1-c1ccccn1` [TCMDC-125664], the “% Inhibition” value is reported as 33.94%. `CN1C(=O)[C@H](NC(=O)[C@@H](Cc2ccccc2)NC(=S)Nc2ccccc2)N=C(c2ccccc2)c2ccccc21` [TCMDC-132115] was tested, and the “% Inhibition” value was 12.99%. In the case of `CCNc1cc(C(=O)N[C@@H](Cc2ccccc2)[C@H](O)CNCc2cccc(-c3cncnc3)c2)cc(N2CCCC2=O)c1` [TCMDC-141687], the “% Inhibition” value is reported as 18.59%. In the case of `COc1cccc2cc(C(=O)N[C@@H](CC(C)C)C(=O)N[C@H](C=NN3CCOC3=O)Cc3ccccc3)oc12` [TCMDC-136074], the “% Inhibition” value is reported as -0.683%. `CCCC(CNCc1cccc(SC(F)(F)F)c1)CNc1cc(=O)c2ccccc2[nH]1` (stereo not shown) [TCMDC-139431] was tested, and the “% Inhibition” value was 19.28%. With `Cc1cccc(-c2ccc(NC(=O)C3CCN(Cc4cccc(O)c4)CC3)cc2)c1` [TCMDC-124641] the “% Inhibition” value was 44.56%. For `N#Cc1cccc(CN(Cc2ccc(Cl)c(Cl)c2)S(=O)(=O)c2cccc([N+](=O)[O-])c2)c1` [TCMDC-141594], the “% Inhibition” value was 51.09%. In the case of `Cc1cc(C)cc(OCC(O)CN(Cc2cc(Cl)cc(Cl)c2)C(=O)Nc2ccccc2Cl)c1` (stereo not shown) [TCMDC-141476], the “% Inhibition” value is reported as 13.96%. For `O=C(CN1CCN(S(=O)(=O)C=Cc2ccccc2)CC1)Nc1cc(C(F)(F)F)ccc1Cl` [TCMDC-124538], the “% Inhibition” value was -9.823%. In the case of `CCCCNc1cc(NCCCC)c2c(n1)[nH]c1ccccc12` [TCMDC-131827], the “% Inhibition” value is reported as -13.41%. `CCCC(CNCc1ccccc1)CNc1cc(=O)c2ccccc2[nH]1` (stereo not shown) [TCMDC-139434] was tested, and the “% Inhibition” value was 43.59%. `CC(C)Oc1cc2c(cc1NS(=O)(=O)c1ccc(-c3ccc(Cl)cc3)cc1F)CCN(C)CC2` [TCMDC-141589] was tested, and the “% Inhibition” value was -14.09%. For `Clc1ccc2c(NN=Cc3ccccc3)ccnc2c1` [TCMDC-123962], the “% Inhibition” value was -43%. In the case of `CN1CCC(NCc2ccc(-c3cccc(S(=O)(=O)NCC4CCCO4)c3)cc2)CC1` (stereo not drawn) [TCMDC-132242], the “% Inhibition” value is reported as 58.26%. With `Cc1cccc(/C=C/C(=O)NC2CCC(N3CCC(c4ccccc4C)CC3)CC2)c1` (stereo not shown) [TCMDC-133528] the “% Inhibition” value was -62.92%. With `O=S(=O)(NCCN1CCCC1)c1ccc(-c2ccc(CNC3Cc4ccccc4C3)cc2)cc1` [TCMDC-132229] the “% Inhibition” value was 60.05%. For `CC(=O)Nc1nc(C(=O)Nc2cccc(-c3cccc(-c4nc5ccc(F)cc5[nH]4)c3)c2)cs1` [TCMDC-137124], the “% Inhibition” value was 18.32%. With `CC(C)(C)c1ccc2nc(-c3ccc(/C=C/C(=O)NCc4cccc(C(F)(F)F)c4)cc3)[nH]c2c1` [TCMDC-140458] the “% Inhibition” value was -22.76%. `CO/C(=C\C=C\c1cc2cc(Cl)c(Cl)cc2[nH]1)C(=O)NCC(C)(C)CN(C)C` [TCMDC-139037] was tested, and the “% Inhibition” value was -32.83%. `CCNc1cc(C)nc(Nc2ccc(NC(=O)c3c(F)cccc3Cl)cc2)n1` [TCMDC-124984] was tested, and the “% Inhibition” value was 3.1%. `COc1cccc(C(=O)OC2=C3CCC(=O)C3(C)CCC2=O)c1` (stereo not drawn) [TCMDC-131633] was tested, and the “% Inhibition” value was 39.81%. `Fc1ccc2[nH]c(-c3ccc(-c4ccc(CN5CCC(CCN6CCCCC6)CC5)cc4)s3)nc2c1` [TCMDC-133932] was tested, and the “% Inhibition” value was 102.4%. For `CCOC(=O)c1cc(C(=O)NCCCCN2CCC(c3ccc4c(c3OC)CCCC4)CC2)ccc1-c1ccc(C(F)(F)F)cc1` [TCMDC-138739], the “% Inhibition” value was 73.05%. For `COCCNCc1ccc(-c2ccc(CNC3CCN(Cc4ccccc4)CC3)cc2)cc1` [TCMDC-140490], the “% Inhibition” value was 23.65%. With `O=c1[nH]ccc2nc(N[C@@H]3CCNC3)nc(Nc3ccc4c(c3)S(=O)(=O)CC4)c12` [TCMDC-135044] the “% Inhibition” value was 71.11%. In the case of `Cc1ccc(CNC(=O)[C@H](CCCN)Nc2cc(C)nc(NCC3CCCCC3)n2)cc1` [TCMDC-134923], the “% Inhibition” value is reported as 95.63%. For `Cc1cccc2nc(-c3ccc(-c4cccc(CN5CCC(N)C5)c4)s3)[nH]c12.O=C(O)C(F)(F)F` (stereo not shown) [TCMDC-133873], the “% Inhibition” value was 89.08%. `O=C(Nc1cccc(CN2CCCN(Cc3ccc(O)cc3)CC2)c1)c1cccc(C(F)(F)F)c1` [TCMDC-141836] was tested, and the “% Inhibition” value was -28.76%. For `COc1ccccc1-c1[nH]c2ccccc2c1CN1CCC(c2c(C)cccc2C)CC1` [TCMDC-141628], the “% Inhibition” value was 83.13%. `O=C(Nc1ccc(Cl)c(Cl)c1)Nc1ccc2nccc(N3CCN(Cc4ccccc4)CC3)c2c1` [TCMDC-139649] was tested, and the “% Inhibition” value was 65.98%. `Cc1ccc2nc(-c3cc(-c4ccc(OCc5ccccc5)cc4)cnc3N)[nH]c2c1` [TCMDC-135839] was tested, and the “% Inhibition” value was -50.65%. With `CN1CCN(CCCCNc2c3ccccc3nc3ccccc23)CC1` [TCMDC-137479] the “% Inhibition” value was 105.4%. `Cc1sc2nc(CSc3ccccc3)nc(N3CCN(CC(=O)NC4CC4)CC3)c2c1C` [TCMDC-125266] was tested, and the “% Inhibition” value was 47.29%. In the case of `Oc1cc2c(cc1CN1CCN(Cc3ccccc3F)CC1)CCC2` [TCMDC-125013], the “% Inhibition” value is reported as -13.06%. In the case of `Cc1cccc2[nH]c(-c3cccc(-c4cccc(NC(=O)Nc5cccc(C#N)c5)c4)c3)nc12` [TCMDC-133194], the “% Inhibition” value is reported as -35.1%. For `O=C(Nc1ccc(F)c(C(F)(F)F)c1)NC1CCN(CCCCCNC(=O)C2CC2c2ccc(Cl)c(Cl)c2)CC1` (stereo not shown) [TCMDC-136259], the “% Inhibition” value was 97.75%. For `Cc1cc2nc(-c3ccc(C(=O)NCc4cccc(C(F)(F)F)c4)cc3)[nH]c2cc1C` [TCMDC-140431], the “% Inhibition” value was -14.71%. With `COc1ccc(CNCc2ccc(F)cc2)cc1-c1ccc(S(=O)(=O)NCCN2CCCC2)cc1` [TCMDC-132294] the “% Inhibition” value was 108.8%. `CCCCCN1CCC(CNS(=O)(=O)c2ccc(C(=O)Nc3cccc(C(F)(F)F)c3)cc2)CC1` [TCMDC-132775] was tested, and the “% Inhibition” value was -3.109%. In the case of `CC1(C)C=C(c2ccncc2)c2cc(Cl)ccc2O1` [TCMDC-131771], the “% Inhibition” value is reported as -9.955%. With `OC1(C(F)(F)F)CC(c2ccccc2)=NN1c1nncc(-c2ccccc2)n1` (stereo not drawn) [TCMDC-123864] the “% Inhibition” value was 70.72%. In the case of `Cc1ccc(F)c(C(=O)Nc2cccc(-c3nn4ccccc4c3-c3ccnc(Nc4cccc(F)c4)n3)c2)c1F` [TCMDC-135846], the “% Inhibition” value is reported as -36.31%. For `Cc1[nH]c(C)c(-c2ccc(Oc3ccc(Cl)cc3)cc2)c(=O)c1C` [TCMDC-137378], the “% Inhibition” value was 85.12%. In the case of `O=C(NCC1Cc2cc(Oc3ccccc3)ccc2O1)c1ccc([N+](=O)[O-])o1` (stereo not drawn) [TCMDC-124802], the “% Inhibition” value is reported as 28.95%. In the case of `COC(=O)c1ccc(OCC(O)CO)cc1O` (stereo not shown) [TCMDC-123463], the “% Inhibition” value is reported as 4.056%. For `C#CCNC(=O)c1ccc(-c2ccnc(Nc3cccc(CCCN4CCOCC4)c3)n2)s1` [TCMDC-136764], the “% Inhibition” value was 20.31%. For `CC(C)c1ncc(-c2ccncc2)c(C2CCC(CNC(=O)c3cccnc3)CC2)n1` (stereo not shown) [TCMDC-124825], the “% Inhibition” value was 14.15%. For `COc1cc2ncnc(Nc3ccc(OCc4ccccc4Br)c(Cl)c3)c2cc1OC` [TCMDC-131913], the “% Inhibition” value was 20.89%. `O=C(Cc1cc(=O)oc2cc(O)ccc12)N1CCC(CN2CCC(c3c[nH]c4ccccc34)CC2)CC1` [TCMDC-139881] was tested, and the “% Inhibition” value was 9.393%. With `CNCC(C)(C)c1nc(-c2ccc(Cl)c(O)c2)c(-c2ccncc2)[nH]1` [TCMDC-140762] the “% Inhibition” value was -81.65%. For `c1ccc(COc2ccccc2COc2ccccc2-c2ccc3cccnc3n2)cc1` [TCMDC-136713], the “% Inhibition” value was 16.91%. In the case of `Cc1ccccc1C1CCN(C2CCC(NC(=O)c3ccc(-c4ccccc4)s3)CC2)CC1` (stereo not shown) [TCMDC-134113], the “% Inhibition” value is reported as -48.7%. `O=C(Cc1cc(=O)oc2cc(O)ccc12)NC1CCC(CN2CCC(c3c[nH]c4ccccc34)CC2)CC1` (stereo not drawn) [TCMDC-139882] was tested, and the “% Inhibition” value was -52.99%. With `Oc1ccc(Br)cc1C(O)CNCc1ccccc1OCc1ccccc1` (stereo not shown) [TCMDC-140564] the “% Inhibition” value was 21.06%. With `O=C(Nc1ccccc1)N(Cc1ccc(-c2ccc(CNC3CCCC3)cc2)cc1)C1CCN(Cc2ccccc2)CC1` [TCMDC-140602] the “% Inhibition” value was 100.4%. With `CCOc1ccc(C(=O)Nc2cc(Br)c3c(c2)CNCC3)cc1C(F)(F)F` [TCMDC-139732] the “% Inhibition” value was 37.39%.
